Read-out in assay [1]: TIMP metallopeptidase inhibitor 1 (TIMP1), TIMP1 (gene 7076)
Description: BSK_hDFCGF_TIMP1: BioMAP Diversity Plus: hDFCGF Assay for TIMP metallopeptidase inhibitor 1 (TIMP1) Biomarker Activity (AID 2283062). Particulars: primary human foreskin fibroblasts; actives raise or lower the signal. The essentials: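 Primary human foreskin fibroblasts in the hDFCGF system were dosed with compound for 24 h, then TIMP-1 was measured by ELISA. Activity was fitted bidirectionally relative to DMSO control; parallel SRB staining assessed cytotoxicity.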

Read-out in assay [2]: Monokine induced gamma interferon (MIG), CXCL9 (gene 4283)
Description: BSK_hDFCGF_MIG: BioMAP Diversity Plus: hDFCGF Assay for Monokine induced gamma interferon (MIG) Biomarker Activity (AID 2283063). Particulars: primary human foreskin fibroblasts; actives raise or lower the signal. The essentials: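 ELISA read-out of MIG from primary human dermal fibroblasts 24 h post-dosing. Gain or loss of signal fitted bidirectionally, DMSO as baseline.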

Read-out in assay [3]: Matrix Metallopeptidase 1 (MMP1), MMP1 (gene 4312)
Description: BSK_hDFCGF_MMP1: BioMAP Diversity Plus: hDFCGF Assay for Matrix Metallopeptidase 1 (MMP1) Biomarker Activity (AID 2283064). Conditions: primary human foreskin fibroblasts; actives raise or lower the signal. The essentials: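 ELISA read-out of MMP1 from human foreskin fibroblasts (primary skin cells), 24 h post-dose. Gain or loss of signal was fitted bidirectionally versus DMSO negative control; cytotoxicity was checked by SRB in parallel cultures.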

Read-out in assay [4]: Plasminogen activator inhibitor-1 (PAI1), SERPINE1 (gene 5054)
Description: BSK_hDFCGF_PAI1: BioMAP Diversity Plus: hDFCGF Assay for Plasminogen activator inhibitor-1 (PAI1) Biomarker Activity (AID 2283066). Particulars: primary human foreskin fibroblasts; actives raise or lower the signal. The essentials: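 PAI-1 levels in human dermal foreskin fibroblasts were quantified by ELISA 24 h after dosing, with gain or loss analysed against DMSO. Overt cytotoxicity was checked by sulforhodamine B total-protein staining in parallel cultures.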

Read-out in assay [5]: Intercellular Adhesion Molecule 1 (ICAM1), ICAM1 (gene 3383)
Put plainly: BSK_KF3CT_ICAM1: BioMAP Diversity Plus: KF3CT Assay for Intercellular Adhesion Molecule 1 (ICAM1) Biomarker Activity (AID 2283067). Conditions: primary human keratinocytes with fibroblasts; actives raise or lower the signal. The essentials: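 Human keratinocyte plus foreskin fibroblast primary co-culture was exposed to chemical for 24 h. ICAM-1 was then quantified by ELISA, and the data were fit bidirectionally against DMSO as the negative control and baseline.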

Read-out in assay [6]: Interferon-gamma inducible Protein 10 (IP10), CXCL10 (gene 3627)
Description: BSK_KF3CT_IP10: BioMAP Diversity Plus: KF3CT Assay for Interferon-gamma inducible Protein 10 (IP10) Biomarker Activity (AID 2283068). Particulars: primary human keratinocytes with fibroblasts; actives raise or lower the signal. Put shortly:
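In a primary skin co-culture of keratinocytes and fibroblasts, IP-10 is quantified by ELISA at 24 h after dosing. SRB staining of parallel wells monitors overt toxicity. Curves are fitted both directions against DMSO.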

Read-out in assay [7]: Interleukin-1 alpha (IL1a), IL1A (gene 3552)
Put plainly: BSK_KF3CT_IL1a: BioMAP Diversity Plus: KF3CT Assay for Interleukin-1 alpha (IL1a) Biomarker Activity (AID 2283070). Conditions: primary human keratinocytes with fibroblasts; actives raise or lower the signal. Put shortly:
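Primary skin co-culture (keratinocytes, foreskin fibroblasts), 24 h exposure; ELISA for IL-1a; bidirectional curve fit vs DMSO.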

Read-out in assay [8]: TIMP metallopeptidase inhibitor 2 (TIMP2), TIMP2 (gene 7077)
Put plainly: BSK_KF3CT_TIMP2: BioMAP Diversity Plus: KF3CT Assay for TIMP metallopeptidase inhibitor 2 (TIMP2) Biomarker Activity (AID 2283071). Particulars: primary human keratinocytes with fibroblasts; actives raise or lower the signal. The essentials: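 TIMP-2 measured by ELISA at 24 h in human keratinocyte/fibroblast primary co-cultures exposed to chemicals. Both increases and decreases were fitted against DMSO. Parallel cultures were stained with SRB for total protein as an overt-cytotoxicity check.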

Read-out in assay [9]: Transforming growth factor beta 1 (TGFb1), TGFB1 (gene 7040)
Description: BSK_KF3CT_TGFb1: BioMAP Diversity Plus: KF3CT Assay for Transforming growth factor beta 1 (TGFb1) Biomarker Activity (AID 2283072). Conditions: primary human keratinocytes with fibroblasts; actives raise or lower the signal. Put shortly: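 ELISA quantifies TGF-b1 at 24 h post-dose in a primary human skin co-culture of keratinocytes and fibroblasts, with gain or loss judged against DMSO. Parallel SRB total-protein staining flags overt cytotoxicity.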

Read-out in assay [10]: C-C motif chemokine 2 (Homo sapiens) (UniProt P13500)
Put plainly: BSK_KF3CT_MCP1: BioMAP Diversity Plus: KF3CT Assay for Monocyte Chemoattractant Protein 1 (MCP1/CCL2) Biomarker Activity (AID 2283073). Particulars: primary human keratinocytes with fibroblasts; actives raise or lower the signal. Put shortly:
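Human keratinocyte plus foreskin fibroblast primary co-culture exposed to chemical for 24 h. MCP-1 levels measured by ELISA. Bidirectional curve fitting relative to DMSO negative control as baseline.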

Read-out in assay [11]: Matrix Metallopeptidase 9 (MMP9), MMP9 (gene 4318)
Description: BSK_KF3CT_MMP9: BioMAP Diversity Plus: KF3CT Assay for Matrix Metallopeptidase 9 (MMP9) Biomarker Activity (AID 2283074). Conditions: primary human keratinocytes with fibroblasts; actives raise or lower the signal. Put shortly:
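ELISA read-out of MMP-9 at 24 h post-dosing in a co-culture of human skin keratinocytes and foreskin fibroblasts. Gain or loss of signal was fitted in both directions against DMSO.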

Read-out in assay [12]: urokinase plasminogen activator (uPA), PLAU (gene 5328)
Put plainly: BSK_KF3CT_uPA: BioMAP Diversity Plus: KF3CT Assay for urokinase plasminogen activator (uPA) Biomarker Activity (AID 2283075). Particulars: primary human keratinocytes with fibroblasts; actives raise or lower the signal. The essentials: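 Skin co-culture (keratinocytes + foreskin fibroblasts), human primary; 24 h post-dose; uPA by ELISA; gain/loss fit vs DMSO baseline.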

Read-out in the next assay: CD40, CD40 (gene 958)
Description: BSK_LPS_CD40: BioMAP Diversity Plus: LPS Assay for CD40 Biomarker Activity (AID 2283076). Particulars: primary human HUVEC with PBMC; actives raise or lower the signal. The essentials: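 Primary human umbilical vein endothelial cells co-cultured with peripheral blood mononuclear cells, LPS-stimulated, were dosed with chemical and read 24 h later. CD40 levels were measured by ELISA and fitted bidirectionally against DMSO as negative control and baseline.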

Read-out in assay [13]: Interleukin-8 (IL8), CXCL8 (gene 3576)
Description: BSK_LPS_IL8: BioMAP Diversity Plus: LPS Assay for Interleukin-8 (IL8) Biomarker Activity (AID 2283078). Conditions: primary human HUVEC with PBMC; actives raise or lower the signal. The essentials: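 Human umbilical vein endothelial cells co-cultured with PBMC were stimulated with LPS; IL-8 levels were measured by ELISA 24 h after chemical dosing. Activity was fitted bidirectionally against DMSO as negative control and baseline.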

A short description of assay [14]: BSK_LPS_SRB: Viability Assessment in the BioMAP Diversity Plus: LPS Assay (AID 2283079).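 Note: total protein by sulforhodamine B absorbance as a cytotoxicity measure; measured one day after compound addition.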 Conditions: primary human HUVEC with PBMC. Put shortly: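 Human umbilical vein endothelial cells co-cultured with PBMC (LPS system) were dosed for 24 h. Total protein was stained with 0.1% sulforhodamine B after 10% TCA fixation, read at 560 nm, and fitted bidirectionally against DMSO baseline.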

Read-out in assay [15]: Interleukin-1 alpha (IL1a), IL1A (gene 3552)
Put plainly: BSK_LPS_IL1a: BioMAP Diversity Plus: LPS Assay for Interleukin-1 alpha (IL1a) Biomarker Activity (AID 2283080). Conditions: primary human HUVEC with PBMC; actives raise or lower the signal. The essentials:
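Human umbilical vein endothelial cells co-cultured with peripheral blood mononuclear cells were LPS-stimulated and exposed to test chemicals for 24 h. IL-1 alpha was quantified by ELISA, with bidirectional curve fitting against DMSO as the negative control and baseline.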

Read-out in assay [16]: Monocyte Chemoattractant Protein-1 (MCP1), CCL2 (gene 6347)
Put plainly: BSK_LPS_MCP1: BioMAP Diversity Plus: LPS Assay for Monocyte Chemoattractant Protein-1 (MCP1) Biomarker Activity (AID 2283081). Particulars: primary human HUVEC with PBMC; actives raise or lower the signal. The essentials: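 HUVEC plus PBMC co-culture (human primary cells, LPS system) exposed to test chemical for 24 h; MCP-1 measured by ELISA. Bidirectional curve fitting against DMSO baseline; parallel SRB total-protein staining flags overt cytotoxicity.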

Assay [17] can be described thus: BSK_KF3CT_SRB: Viability Assessment in the BioMAP Diversity Plus: KF3CT Assay (AID 2283069).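 Note: read 24 h after compound addition.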 Conditions: primary human keratinocytes with fibroblasts. Put shortly:
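SRB read-out at 560 nm (0.1% stain, TCA-fixed cells) gauges overt cytotoxicity in a human skin keratinocyte–fibroblast co-culture 24 h post-dosing. Signal change was fitted bidirectionally relative to DMSO control.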

Read-out in assay [18]: E-selectin (Homo sapiens) (UniProt P16581)
Description: BSK_LPS_Eselectin: BioMAP Diversity Plus: LPS Assay for Eselectin Biomarker Activity (AID 2283077). Particulars: primary human HUVEC with PBMC; actives raise or lower the signal. The essentials: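 Human umbilical vein endothelial cells co-cultured with peripheral blood mononuclear cells under LPS stimulation; E-selectin measured by ELISA 24 h after chemical dosing. Activity fitted bidirectionally against DMSO as negative control and baseline.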

Read-out in assay [19]: Vascular cell adhesion molecule 1 (VCAM1), VCAM1 (gene 7412)
Put plainly: BSK_hDFCGF_VCAM1: BioMAP Diversity Plus: hDFCGF Assay for Vascular cell adhesion molecule 1 (VCAM1) Biomarker Activity (AID 2283065). Conditions: primary human foreskin fibroblasts; actives raise or lower the signal. Put shortly: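 Primary human foreskin fibroblasts (hDFCGF system) were dosed with chemical and VCAM-1 was measured by ELISA 24 h later. Bidirectional curve fitting used DMSO as negative control and activity baseline.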

The structures appear in SMILES notation. The source made the active and inactive calls. Rule for the calls: active = hit-call score of the fitted dose curve at least 0.9, where 1 is the maximum; inactive = score below 0.9.

Sequence of E-selectin (Homo sapiens) (P16581 whole entry, looked up): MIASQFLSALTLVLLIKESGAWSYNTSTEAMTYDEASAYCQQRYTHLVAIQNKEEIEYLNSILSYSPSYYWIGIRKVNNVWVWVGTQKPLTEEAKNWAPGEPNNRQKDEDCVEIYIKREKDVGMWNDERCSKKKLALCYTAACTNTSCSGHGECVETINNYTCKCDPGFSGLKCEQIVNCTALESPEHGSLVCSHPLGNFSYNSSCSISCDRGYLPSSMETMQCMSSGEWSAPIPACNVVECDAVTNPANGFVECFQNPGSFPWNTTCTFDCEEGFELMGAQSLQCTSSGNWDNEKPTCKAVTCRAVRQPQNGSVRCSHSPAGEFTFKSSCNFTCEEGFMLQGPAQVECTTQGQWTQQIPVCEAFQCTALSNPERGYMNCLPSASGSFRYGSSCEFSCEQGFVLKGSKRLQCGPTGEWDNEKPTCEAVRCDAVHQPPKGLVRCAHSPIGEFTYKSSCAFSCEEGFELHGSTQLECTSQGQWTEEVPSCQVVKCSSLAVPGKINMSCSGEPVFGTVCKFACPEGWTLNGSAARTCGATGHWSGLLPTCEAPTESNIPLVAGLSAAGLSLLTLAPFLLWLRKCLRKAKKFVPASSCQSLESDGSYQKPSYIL

For `Nc1nc2ncc(CNc3ccc(C(=O)N[C@@H](CCC(=O)O)C(=O)O)cc3)nc2c(=O)[nH]1`, the result in assay [1], in assay [2], in assay [3], in assay [4], in [5] and in assay [6] was inactive. The outcome in [7], in assay [8], in [9], in assay [10], in [11] and in [12] was inactive. Also, the outcome in the assay with CD40, CD40 (gene 958) was “inactive”; in assay [13] it was “inactive”; in assay [14] it was “inactive”; in assay [15] it was “inactive”; in [16], “inactive”.
Regarding `C=CCCCCCCCCC(=O)O`, the outcome in assay [1], in assay [2], in assay [3], in assay [4], in assay [5] and in [17] was inactive. Also, the outcome in [7] is “inactive”; in assay [9], “inactive”; in [10] it was “inactive”; in assay [11] it was “inactive”; in assay [12], “inactive”; in the assay with CD40, CD40 (gene 958) it was “inactive”. Moreover, the result in assay [18], in assay [13], in [14], in assay [15] and in [16] was inactive.
As to `CNCc1ccc(NC(=O)c2c[nH]c3c2C(=O)CCC3)cc1`, the result in assay [1], in [2], in assay [3], in assay [4], in assay [5] and in assay [7] was inactive. The outcome in [8] is “inactive”; in [9], “inactive”; in assay [10], “inactive”; in assay [12], “inactive”; with CD40, CD40 (gene 958), “inactive”; in assay [13], “inactive”. Also, the outcome in assay [14], in assay [15] and in assay [16] was inactive.
Regarding `CCCCCCCCCCCCc1ccccc1`, the result in [1], in [2], in assay [19], in assay [4], in assay [5] and in [6] was inactive. Besides, the result in assay [7], in assay [9], in assay [10], in assay [11], in [12] and in [18] was inactive. The outcome in [13], in assay [14], in assay [15] and in [16] was inactive. Besides, the AC50 with CD40, CD40 (gene 958) was 30.7 µM (active).

(Values after PubChem BioAssay (EPA / NIEHS).)
